Screening results: PubChem BioAssay, National Center for Advancing Translational Sciences (NCATS)
A selection: hits, their analogues and other compounds. The true share with any hit is near 19%.
HT1080-NT tox = qHTS for induction of synthetic lethality in tumor cells producing 2HG: qHTS for the HT-1080-NT fibrosarcoma cell line; HT-1080-NT fibrosarcoma viability, CellTiter-Glo ATP luminescence, 48 h; Potency, µM (doses to about 46.1 µM), most hits filed as cytotoxic; 1.6% of 360,000 active; AID 686970, 2013;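 also: NT is the 2HG producing partner of a matched IDH1 knockdown line; nearly all actives have a fitted effect of over 55% in size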
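Fibrosarcoma NT cells, 750 per well in 5% FBS RPMI, were exposed to compound for 48 hours. Viability: CellTiter-Glo luminescence.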
KB-V1 MDR tox = qHTS assay for MDR1-selective chemotherapeutics: Primary screen using the drug-selected MDR subline cells KB-V1; Potency, µM (highest dose often 46.1 µM), actives largely listed as cytotoxic; 3.4% of 400,000 active; KB-V1 MDR cells viability, CellTiter-Glo, 72 h; also: nearly all actives have a fitted effect of over 60% in size
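In this primary screen, KB-V1 cells overexpressing P-gp are incubated with library compounds (lowest to highest concentration) for 72 h at 37 degrees C before a luminescent ATP viability read.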
HT1080 IDH1KD tx = qHTS for induction of synthetic lethality in tumor cells producing 2HG: qHTS for the HT-1080-IDH1KD cell line | HT-1080 IDH1 knockdown viability, ATP luminescence, 48 h | Potency, µM (top dose mostly 46.1 µM), most hits filed as cytotoxic | 2% of 360,000 active | AID 686971, 2013
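Knockdown cells (IDH1KD HT-1080) received compounds 2 h after plating at 750 cells/well and were kept 48 h at 37 °C in 5% FBS RPMI. A CellTiter-Glo luminescence read gave % activity for curve fitting.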
KB-3-1 tox = qHTS assay for MDR1-selective chemotherapeutics: Primary screen using the parental adenocarcinoma cell KB-3-1; KB-3-1 viability, CellTiter-Glo ATP luminescence, 72 h; Potency, µM (series often up to 46.1 µM), actives largely listed as cytotoxic; 1.4% of 400,000 active; also: nearly all actives have a fitted effect of over 60% in size
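Cytotoxicity measured as CellTiter-Glo luminescence after 72 h at 37 C. Compound titrations were pinned onto drug-naive KB-3-1 parental adenocarcinoma cells grown in DMEM with 10% FBS, and normalized data fitted to concentration-response curves.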
TDP1 cell CPT = qHTS for Inhibitors of human tyrosyl-DNA phosphodiesterase 1 (TDP1): qHTS in cells in presence of CPT; chicken DT40 Tdp1-/-;hTDP1 cells + 20 nM CPT, ATP luminescence, 48 h; Potency, µM (series often up to 46.2 µM), most hits filed as inhibitors; 12% of 420,000 active; also: nearly all actives have a fitted effect of over 55% in size
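Cell growth measured by CellTiter-Glo luminescence after a minimum 48 h, 37 C compound exposure with 20 nM CPT in Tdp1-knockout DT40 cells stably expressing hTDP1, seeded 400/well; qHTS titration format.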
DT40 TDP1 no CPT = qHTS for Inhibitors of human tyrosyl-DNA phosphodiesterase 1 (TDP1): qHTS in cells in absence of CPT | Potency, µM (top dose mostly 46.2 µM), most hits filed as inhibitors | AID 686978, 2013 | DT40 Tdp1-/- hTDP1 cells, no CPT, ATP luminescence, 48 h | 15% of 420,000 active; also: nearly all actives have a fitted effect of over 55% in size
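Camptothecin absent (DMSO only). Human TDP1-complemented DT40 knockout cells, 400 cells/well, 37 °C for minimum 48 hr; ATP measured via CellTiter-Glo, 30 min dark incubation, luminescence.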
A number is an active result. Calls follow the shape of the dose curve; as a rule, active = well fitted curve in the direction sought with a large enough effect; inconclusive = small, poorly fitted or top-dose-only effect, or another doubt; inactive = no such curve, though single readings can be large; an effect the other way counts as inactive or inconclusive.

Screening Cn1nc(CC(=O)NC2CCCCCCCCCCC2)c2ccccc2c1=O returned HT1080-NT tox inactive, KB-V1 MDR tox inactive, HT1080 IDH1KD tx inactive, KB-3-1 tox inconclusive, TDP1 cell CPT 18µM and DT40 TDP1 no CPT 18µM.
`Cc1nc2sc3c(c2c(=O)[nH]1)CCC3` gave HT1080-NT tox inactive, KB-V1 MDR tox inactive, HT1080 IDH1KD tx inactive, KB-3-1 tox inactive, TDP1 cell CPT inconclusive and DT40 TDP1 no CPT inactive.
Screening CCSc1nc(NCCN(C)C)c2c3c(sc2n1)COC(C)(CC)C3 (stereo not drawn) returned HT1080-NT tox inactive, KB-V1 MDR tox inconclusive, HT1080 IDH1KD tx inactive, KB-3-1 tox inactive, TDP1 cell CPT 20.6µM and DT40 TDP1 no CPT inconclusive.
For CCCC(=O)NCCCc1nc2ccccc2n1C(C)C the results were HT1080-NT tox inactive, KB-V1 MDR tox inactive, HT1080 IDH1KD tx inactive, KB-3-1 tox inactive, TDP1 cell CPT inconclusive and DT40 TDP1 no CPT 15µM.
For Cc1cc(F)ccc1NC(=O)CS(=O)(=O)c1cccc2nsnc12 the results were KB-V1 MDR tox inactive, KB-3-1 tox inactive, TDP1 cell CPT inactive and DT40 TDP1 no CPT inactive.
COC(=O)c1ccc(-c2csc(NC(=O)C3=COCCO3)n2)cc1 was read as HT1080-NT tox inactive, KB-V1 MDR tox inactive, HT1080 IDH1KD tx inactive, KB-3-1 tox inactive, TDP1 cell CPT inactive and DT40 TDP1 no CPT inactive.
Screening COc1ccc(CCn2c3c(c(=O)[nH]c2=S)CN(C)CN3)cc1OC returned HT1080-NT tox inactive, HT1080 IDH1KD tx inactive, TDP1 cell CPT inactive and DT40 TDP1 no CPT inactive.
Screening NCCc1c(-c2ccccc2)n(-c2ccccc2)c2ccccc12 returned HT1080-NT tox 14.6µM, KB-V1 MDR tox inconclusive, HT1080 IDH1KD tx 20.6µM, KB-3-1 tox inactive, TDP1 cell CPT inconclusive and DT40 TDP1 no CPT inconclusive.
O=C(c1ccco1)N1CCN(C(c2ccccc2Cl)c2nnnn2Cc2ccco2)CC1 (stereo not drawn) was read as HT1080-NT tox inactive, KB-V1 MDR tox inactive, HT1080 IDH1KD tx inactive, KB-3-1 tox inactive, TDP1 cell CPT 16µM and DT40 TDP1 no CPT inconclusive.
`CCOC(=O)c1[nH]c2ccc(OCC)cc2c1NC(=O)CN1CCCC(C)C1` (stereo not drawn) gave HT1080-NT tox inactive, KB-V1 MDR tox inactive, HT1080 IDH1KD tx inactive, KB-3-1 tox inactive, TDP1 cell CPT inconclusive and DT40 TDP1 no CPT inconclusive.
`CC(=O)c1cccc(NS(=O)(=O)c2cc3c(cc2C)N(C(C)=O)CCO3)c1` gave HT1080-NT tox inactive, KB-V1 MDR tox inactive, HT1080 IDH1KD tx inactive, KB-3-1 tox inactive, TDP1 cell CPT inconclusive and DT40 TDP1 no CPT inconclusive.
Cc1ccc(CN(Cc2ccco2)C(=O)COc2ccc(C)c(C)c2)cc1 was read as KB-V1 MDR tox inconclusive, KB-3-1 tox inconclusive, TDP1 cell CPT 23µM and DT40 TDP1 no CPT 16µM.
Screening COc1ccccc1NS(=O)(=O)c1cc(NC(=O)Nc2ccc(Cl)cc2Cl)ccc1N1CCCCC1 returned HT1080-NT tox inactive, KB-V1 MDR tox 10µM, HT1080 IDH1KD tx inactive, KB-3-1 tox inconclusive, TDP1 cell CPT inconclusive and DT40 TDP1 no CPT inconclusive.
For COc1ccc(NC(=O)CSC2=Nc3ccccc3C3=NC(CCC(=O)NCc4ccc(F)cc4)C(=O)N23)cc1Cl (stereo not drawn) the results were KB-V1 MDR tox inactive, KB-3-1 tox inactive, TDP1 cell CPT inconclusive and DT40 TDP1 no CPT 15µM.
For O=C(Nc1cccc(C(F)(F)F)c1)c1cccc2c(-c3cccnc3)coc12 the results were HT1080-NT tox inactive, KB-V1 MDR tox inactive, HT1080 IDH1KD tx inactive, KB-3-1 tox inactive, TDP1 cell CPT inconclusive and DT40 TDP1 no CPT inconclusive.
`COC(=O)[C@@]1(Cc2ccc(F)cc2)[C@H]2c3cc(C(=O)N(C)C)n(CCc4ccc(OC)c(Br)c4)c3C[C@H]2CN1C(=O)c1ccccc1` gave HT1080-NT tox inactive, KB-V1 MDR tox inactive, HT1080 IDH1KD tx inactive, KB-3-1 tox inactive, TDP1 cell CPT 10µM and DT40 TDP1 no CPT 9.2µM.
Screening CCOC(=O)c1cc(-c2ccccc2)n(CCC(=O)Nc2ccc(Cl)c(C(F)(F)F)c2)c1C returned KB-V1 MDR tox inconclusive, KB-3-1 tox inconclusive, TDP1 cell CPT 3.66µM and DT40 TDP1 no CPT 4.61µM.
Screening CCN(CC)C(=O)c1cccc(-c2csc(C(O)c3ccco3)n2)c1 (stereo not drawn) returned HT1080-NT tox inactive, KB-V1 MDR tox inactive, HT1080 IDH1KD tx inactive, KB-3-1 tox inactive, TDP1 cell CPT 21µM and DT40 TDP1 no CPT inconclusive.
For O=C1CC(N2CCN(c3ccc(O)cc3)CC2)C(=O)N1Cc1cccs1 (stereo not drawn) the results were HT1080-NT tox inconclusive, KB-V1 MDR tox inactive, HT1080 IDH1KD tx inconclusive, KB-3-1 tox inactive, TDP1 cell CPT inactive and DT40 TDP1 no CPT inconclusive.
COC(=O)c1c(-c2cccc3ccccc23)csc1NC(=O)Cc1ccc(OC)c(OC)c1 was read as HT1080-NT tox inactive, KB-V1 MDR tox inactive, HT1080 IDH1KD tx inconclusive, KB-3-1 tox inconclusive, TDP1 cell CPT 26µM and DT40 TDP1 no CPT 12µM.
Cc1cc(C)n2c(NC3CCCCC3)c(-c3cccnc3)nc2n1 was read as HT1080-NT tox inactive, KB-V1 MDR tox inconclusive, HT1080 IDH1KD tx inactive, KB-3-1 tox inactive, TDP1 cell CPT inconclusive and DT40 TDP1 no CPT 16µM.
`CN(C)c1cc(C(F)(F)F)nc(-c2ccccn2)n1` gave HT1080-NT tox inconclusive, KB-V1 MDR tox inconclusive, HT1080 IDH1KD tx inconclusive, KB-3-1 tox inactive, TDP1 cell CPT inactive and DT40 TDP1 no CPT inactive.
CCCCCCCCN1C(=O)[C@H](CC(=O)NCC23CC4CC(CC(C4)C2)C3)C[C@@]2(C(=O)OCC)CCCC=C12 was read as HT1080-NT tox inactive, KB-V1 MDR tox inactive, HT1080 IDH1KD tx inactive, KB-3-1 tox 16µM, TDP1 cell CPT inconclusive and DT40 TDP1 no CPT 18µM.
Screening Cc1ccc(CC(C)(O)CC(C)(O)Cc2ccc(C)cc2)cc1 (stereo not drawn) returned HT1080-NT tox inactive, KB-V1 MDR tox inactive, HT1080 IDH1KD tx inactive, KB-3-1 tox inactive, TDP1 cell CPT 21µM and DT40 TDP1 no CPT 18µM.
